# Measured values taken from PubChem BioAssay (NCATS).
# Values joined by “and” are separate entries in the source; they are usually repeats but may differ in a detail not shown here. Equal entries are not always repeated. Inconclusive results are not listed. Active and inactive are the calls of the source. Unless noted, the call rests on the fitted dose curve; in most records, active means well fitted activation curve with a large enough effect; inconclusive means small, poorly fitted or top-dose-only effect; inactive means flat fitted curve, though single readings scatter.
# Tested on: not listed separately
# Assay: qHTS assay for small molecule disruptors of the mitochondrial membrane potential - 1 hr assay (AID 651754; calls by dose curve; further: nearly all actives have a fitted effect of over 35% in size; further: potency means the concentration at half of the fitted maximal effect)
# Conditions: series mostly up to 92.2 µM
# Summary of the method: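 HepG2 cells, attached overnight at 37C, were exposed to compound or DMSO vehicle for 1 hr at 37C, 5% CO2, then stained with Mito-MPS dye for 30 min. Red aggregate versus green monomer fluorescence reports membrane potential.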
row,Compound,Potency
1,C[C@]12C/C(=C/O)C(=O)C[C@@H]1CC[C@@H]1[C@@H]2CC[C@@]2(C)[C@H]1CC[C@]2(C)O,inactive
2,OCCOc1ccccc1,inactive
3,CC(=O)Oc1ccccc1C(=O)Nc1ncc([N+](=O)[O-])s1,7.5 µM (active)
4,Oc1ccc(Cl)cc1Cc1ccccc1,18.8 µM (active)
5,N[C@@H](Cc1ccc(N(CCCl)CCCl)cc1)C(=O)O,inactive
6,CC(C)C(=O)Nc1ccc([N+](=O)[O-])c(C(F)(F)F)c1,42.2 µM (active)
7,CCOP(=S)(OCC)Oc1cc(C)nc(C(C)C)n1,inactive
8,c1ccc2c(c1)Nc1ccccc1S2,42.2 µM (active)

# Tested on: not listed separately
# Assay: qHTS assay for small molecule disruptors of the mitochondrial membrane potential - 5 hr assay (AID 651755; calls by dose curve; further: nearly all actives have a fitted effect of over 40% in size; further: potency means the concentration at half of the fitted maximal effect)
# Conditions: JC-1-type ratio dye; series mostly up to 92.2 µM
# Summary of the method: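 HepG2 cells (2,000/well), attached overnight, exposed to compound 5 hr at 37C, then Mito-MPS dye 30 min. Fluorescence read for monomers (490/535 nm) and aggregates (540/590 nm).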
row,Compound,Potency
1,C[C@]12C/C(=C/O)C(=O)C[C@@H]1CC[C@@H]1[C@@H]2CC[C@@]2(C)[C@H]1CC[C@]2(C)O,inactive
2,OCCOc1ccccc1,inactive
3,CC(=O)Oc1ccccc1C(=O)Nc1ncc([N+](=O)[O-])s1,6.68 µM (active)
4,Oc1ccc(Cl)cc1Cc1ccccc1,21.1 µM (active)
5,N[C@@H](Cc1ccc(N(CCCl)CCCl)cc1)C(=O)O,inactive
6,CC(C)C(=O)Nc1ccc([N+](=O)[O-])c(C(F)(F)F)c1,42.2 µM (active)
7,CCOP(=S)(OCC)Oc1cc(C)nc(C(C)C)n1,inactive
8,c1ccc2c(c1)Nc1ccccc1S2,66.8 µM (active)

# Target: Tumor necrosis factor (Homo sapiens) (UniProt P01375)
# Assay: qHTS assay to identify small molecules that stimulate Tumor Necrosis Factor-alpha (TNF-alpha) secretion (AID 651757; active means well fitted curve in the direction sought with a large enough effect in the signal ratio; the % refers to the signal ratio; further: 0% is about no effect)
# Conditions: Human cells, HTRF 665/615 ratio; series mostly up to 92.2 µM
# Summary of the method: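 THP-1 cells were exposed to compounds for 17 hrs at 37 C, after which secreted TNF-alpha was measured by homogeneous HTRF (TR-FRET) using cryptate- and XL665-labeled anti-TNF-alpha antibodies, read after 3 hr at room temperature.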
# Tumor necrosis factor (Homo sapiens), sequence (P01375 whole entry, looked up): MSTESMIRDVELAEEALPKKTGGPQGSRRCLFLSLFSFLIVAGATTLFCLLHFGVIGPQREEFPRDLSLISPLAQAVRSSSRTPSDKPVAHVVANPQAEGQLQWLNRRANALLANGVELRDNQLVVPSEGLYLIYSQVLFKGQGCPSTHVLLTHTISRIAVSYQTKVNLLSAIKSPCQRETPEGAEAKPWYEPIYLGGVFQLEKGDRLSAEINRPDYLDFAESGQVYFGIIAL
row,Compound,outcome
1,C[C@]12C/C(=C/O)C(=O)C[C@@H]1CC[C@@H]1[C@@H]2CC[C@@]2(C)[C@H]1CC[C@]2(C)O,inactive
2,NCC(O)c1ccc(O)cc1 (centres undefined),inactive
3,OCCOc1ccccc1,inactive
4,CCCC(C)(COC(N)=O)COC(=O)NC(C)C (centres undefined),inactive
5,Oc1ccccc1-c1ccccc1,inactive
6,Oc1ccc(Cl)cc1Cc1ccccc1,inactive
7,Oc1cccc2cccnc12,inactive
8,CNCC(O)c1ccc(O)cc1 (centres undefined),inactive
9,N[C@@H](Cc1ccc(N(CCCl)CCCl)cc1)C(=O)O,inactive
10,CCOP(=S)(OCC)Oc1cc(C)nc(C(C)C)n1,inactive
11,Clc1ccc(COC(Cn2ccnc2)c2ccc(Cl)cc2Cl)cc1 (centres undefined),inactive

# Tested on: not listed separately
# Assay: qHTS assay to identify small molecules that stimulate interleukin-8 (IL-8) secretion (AID 651758; active means well fitted activation curve with a large enough effect in the signal ratio; the % refers to the signal ratio; further: potency means the concentration at half of the fitted maximal effect; on activation: 0% is about no effect)
# Conditions: HTRF ratio (665/615); series mostly up to 92.2 µM
# Summary of the method: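 THP-1 cells (2000/well) exposed to compound 16 h at 37 C; secreted IL-8 then detected by HTRF with cryptate- and XL665-labelled anti-IL-8 antibody pair after 1-3 h at room temperature.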
row,Compound,Potency
1,C[C@]12C/C(=C/O)C(=O)C[C@@H]1CC[C@@H]1[C@@H]2CC[C@@]2(C)[C@H]1CC[C@]2(C)O,inactive
2,NCC(O)c1ccc(O)cc1 (centres undefined),inactive
3,CCCC(C)(COC(N)=O)COC(=O)NC(C)C (centres undefined),inactive
4,Oc1ccccc1-c1ccccc1,inactive
5,Oc1cccc2cccnc12,inactive
6,COc1cc2c(c(OC)c1OC)-c1ccc(OC)c(=O)cc1[C@@H](NC(C)=O)CC2,53.1 nM (active) and 47.3 nM (active)

# Tested on: not listed separately
# Assay: qHTS assay for environmental chemicals that activate the Aryl hydrocarbon Receptor (AhR) signaling pathway (AID 651777); further: nearly all actives have a fitted effect of over 15% in size; further: potency means the concentration at half of the fitted maximal effect; on activation: % of control where 0% means no effect
# Conditions: 1A2-DRE human hepatoma cells, luciferase, 24 h; activation: active compounds read high
# Summary of the method: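 Stable CYP1A2 promoter/DRE-luciferase human hepatoma line treated 24 hr; One-Glo luminescence, 30 min RT.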
Compound,activation,Potency
Cc1cc(SCc2sc(-c3ccc(C(F)(F)F)c(F)c3)nc2C)ccc1OCC(=O)O,14.6% (inactive),–
C[C@]12C/C(=C/O)C(=O)C[C@@H]1CC[C@@H]1[C@@H]2CC[C@@]2(C)[C@H]1CC[C@]2(C)O,1.36% (inactive) and 0.159% (inactive),–
NCC(O)c1ccc(O)cc1 (centres undefined),-0.493% (inactive),–
OCCOc1ccccc1,-1.68% (inactive) and 1.95% (inactive) and 8.55% (inactive),–
CC(=O)Oc1ccccc1C(=O)Nc1ncc([N+](=O)[O-])s1,–,0.708 µM (active)
CCCC(C)(COC(N)=O)COC(=O)NC(C)C (centres undefined),0.419% (inactive) and -1.4% (inactive),–
Oc1ccccc1-c1ccccc1,0.277% (inactive) [middle of 4 runs],–
Oc1ccc(Cl)cc1Cc1ccccc1,0.74% (inactive) and 2.47% (inactive),–
NC(=Nc1ccccc1)Nc1ccccc1,–,11.2 µM (active)
C[C@@H]1O[C@@H](O[C@H]2C[C@@H](O)[C@]3(CO)[C@H]4[C@H](O)C[C@]5(C)[C@@H](C6=CC(=O)OC6)CC[C@]5(O)[C@@H]4CC[C@]3(O)C2)[C@H](O)[C@H](O)[C@H]1O,6.71% (inactive),–
Nc1ccncc1,-2.98% (inactive),–
C=C(C)[C@H]1Cc2c(ccc3c2O[C@@H]2COc4cc(OC)c(OC)cc4[C@@H]2C3=O)O1,3.42% (inactive),–
Oc1cccc2cccnc12,0.681% (inactive) and 3.98% (inactive),–
CNCC(O)c1ccc(O)cc1 (centres undefined),-0.394% (inactive),–
N[C@@H](Cc1ccc(N(CCCl)CCCl)cc1)C(=O)O,3.17% (inactive) and 3.79% (inactive),–
CCOP(=S)(OCC)Oc1cc(C)nc(C(C)C)n1,1.79% (inactive) and 0.131% (inactive),–
O=c1oc2ccccc2c(O)c1C(CC(O)c1ccc(-c2ccc(Br)cc2)cc1)c1ccccc1 (centres undefined),-0.116% (inactive),–
O=c1[nH]c2ccccc2n1C1CCN(CCCC(c2ccc(F)cc2)c2ccc(F)cc2)CC1,1.32% (inactive),–
C[C@]12CCC(=O)C(O)=C1CC[C@@H]1[C@@H]2CC[C@]2(C)C(=O)CC[C@@H]12,0.0711% (inactive),–

# Target: Peroxisome proliferator-activated receptor alpha (Homo sapiens) (UniProt Q07869)
# Assay: qHTS assay for small molecule agonists of the peroxisome proliferator-activated receptor alpha (PPARalpha) signaling pathway (AID 651778); further: potency means the concentration at half of the fitted maximal effect; on max response: % of control where 0% means no effect
# Conditions: PathHunter PPARalpha complementation, chemiluminescence, 6 h; max response: active compounds read high
# Summary of the method: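 Enzyme-fragment complementation assay in which ligand-bound PPARalpha translocates and forms an active enzyme that generates chemiluminescence. Cells were plated overnight, exposed to compound for 6 hr at 37 C, and then given detection reagent for 60 min at room temperature.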
# Peroxisome proliferator-activated receptor alpha (Homo sapiens), sequence (Q07869 whole entry, looked up): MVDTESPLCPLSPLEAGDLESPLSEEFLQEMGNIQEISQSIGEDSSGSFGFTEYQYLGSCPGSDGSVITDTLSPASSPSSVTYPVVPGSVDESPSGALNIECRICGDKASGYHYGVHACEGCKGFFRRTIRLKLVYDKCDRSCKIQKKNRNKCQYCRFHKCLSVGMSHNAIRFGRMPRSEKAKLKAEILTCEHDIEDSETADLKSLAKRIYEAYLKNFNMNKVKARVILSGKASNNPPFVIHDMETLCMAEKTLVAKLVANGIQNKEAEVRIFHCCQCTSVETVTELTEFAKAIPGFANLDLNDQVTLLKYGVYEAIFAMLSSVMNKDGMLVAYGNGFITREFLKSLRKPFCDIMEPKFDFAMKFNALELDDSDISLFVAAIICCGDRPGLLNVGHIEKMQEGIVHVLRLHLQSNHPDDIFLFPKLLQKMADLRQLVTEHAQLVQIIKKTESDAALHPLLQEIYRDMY
Compound,Potency,max response
Cc1cc(SCc2sc(-c3ccc(C(F)(F)F)c(F)c3)nc2C)ccc1OCC(=O)O,2 µM (active),–
C[C@]12C/C(=C/O)C(=O)C[C@@H]1CC[C@@H]1[C@@H]2CC[C@@]2(C)[C@H]1CC[C@]2(C)O,–,-0.191% (inactive) and -0.334% (inactive)
NCC(O)c1ccc(O)cc1 (centres undefined),–,-2.88% (inactive)
OCCOc1ccccc1,–,-6.3% (inactive) and -2.04% (inactive) and 0.179% (inactive)
CCCC(C)(COC(N)=O)COC(=O)NC(C)C (centres undefined),–,-0.746% (inactive) and -1.22% (inactive)
Oc1ccccc1-c1ccccc1,–,-2.25% (inactive) and -0.4% (inactive) and 12.1% (inactive)
Oc1ccc(Cl)cc1Cc1ccccc1,–,14% (inactive) and 4.54% (inactive)
C[C@@H]1O[C@@H](O[C@H]2C[C@@H](O)[C@]3(CO)[C@H]4[C@H](O)C[C@]5(C)[C@@H](C6=CC(=O)OC6)CC[C@]5(O)[C@@H]4CC[C@]3(O)C2)[C@H](O)[C@H](O)[C@H]1O,–,-0.456% (inactive)
Nc1ccncc1,–,0.27% (inactive)
C[C@H]1O[C@@H](O[C@H]2[C@@H](O)C[C@H](O[C@H]3[C@@H](O)C[C@H](O[C@H]4CC[C@@]5(C)[C@H](CC[C@@H]6[C@@H]5CC[C@]5(C)[C@@H](C7=CC(=O)OC7)CC[C@]65O)C4)O[C@@H]3C)O[C@@H]2C)C[C@H](O)[C@@H]1O,–,-0.744% (inactive)
C=C(C)[C@H]1Cc2c(ccc3c2O[C@@H]2COc4cc(OC)c(OC)cc4[C@@H]2C3=O)O1,–,7.18% (inactive)
Oc1cccc2cccnc12,–,-5% (inactive) and -2.57% (inactive)
CNCC(O)c1ccc(O)cc1 (centres undefined),–,-4.08% (inactive)
N[C@@H](Cc1ccc(N(CCCl)CCCl)cc1)C(=O)O,–,-0.479% (inactive) and -0.609% (inactive)
CCOP(=S)(OCC)Oc1cc(C)nc(C(C)C)n1,–,-5.15% (inactive) and -1.07% (inactive)
O=c1oc2ccccc2c(O)c1C(CC(O)c1ccc(-c2ccc(Br)cc2)cc1)c1ccccc1 (centres undefined),–,-1.05% (inactive)
O=c1[nH]c2ccccc2n1C1CCN(CCCC(c2ccc(F)cc2)c2ccc(F)cc2)CC1,–,-0.751% (inactive)
Oc1cc(Cl)ccc1Oc1ccc(Cl)cc1Cl,–,13.1% (inactive)
Clc1ccc(COC(Cn2ccnc2)c2ccc(Cl)cc2Cl)cc1 (centres undefined),–,-5.88% (inactive)
c1ccc2c(c1)Nc1ccccc1S2,–,-1.15% (inactive) and -1.18% (inactive)
CC(C)(C)CC(C)(C)c1ccc(O)cc1,25.1 µM (active),–
C[C@]12CCC(=O)C(O)=C1CC[C@@H]1[C@@H]2CC[C@]2(C)C(=O)CC[C@@H]12,–,-1.14% (inactive)
